# Assay results taken from paper PMC4336329 (PLoS ONE, 2015).
# Hit rate of the full screen: of about 310,000 compounds, about 14,000 (4.5%) showed an effect of 50% or more. Effects have a minus sign here. This excerpt belongs to a sample that is enriched for strong results.
# Molecular target: human ether-à-go-go-related gene (hERG) potassium channel (human, UniProt Q12809)
# Assay: primary screen, population patch clamp on CHO cells stably expressing hERG; higher = less effect of the substance
# 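Also: peak tail current of the secondary pulse compared with the same well before compound.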
# Chain of human ether-à-go-go-related gene (hERG) potassium channel (Q12809 whole entry, looked up): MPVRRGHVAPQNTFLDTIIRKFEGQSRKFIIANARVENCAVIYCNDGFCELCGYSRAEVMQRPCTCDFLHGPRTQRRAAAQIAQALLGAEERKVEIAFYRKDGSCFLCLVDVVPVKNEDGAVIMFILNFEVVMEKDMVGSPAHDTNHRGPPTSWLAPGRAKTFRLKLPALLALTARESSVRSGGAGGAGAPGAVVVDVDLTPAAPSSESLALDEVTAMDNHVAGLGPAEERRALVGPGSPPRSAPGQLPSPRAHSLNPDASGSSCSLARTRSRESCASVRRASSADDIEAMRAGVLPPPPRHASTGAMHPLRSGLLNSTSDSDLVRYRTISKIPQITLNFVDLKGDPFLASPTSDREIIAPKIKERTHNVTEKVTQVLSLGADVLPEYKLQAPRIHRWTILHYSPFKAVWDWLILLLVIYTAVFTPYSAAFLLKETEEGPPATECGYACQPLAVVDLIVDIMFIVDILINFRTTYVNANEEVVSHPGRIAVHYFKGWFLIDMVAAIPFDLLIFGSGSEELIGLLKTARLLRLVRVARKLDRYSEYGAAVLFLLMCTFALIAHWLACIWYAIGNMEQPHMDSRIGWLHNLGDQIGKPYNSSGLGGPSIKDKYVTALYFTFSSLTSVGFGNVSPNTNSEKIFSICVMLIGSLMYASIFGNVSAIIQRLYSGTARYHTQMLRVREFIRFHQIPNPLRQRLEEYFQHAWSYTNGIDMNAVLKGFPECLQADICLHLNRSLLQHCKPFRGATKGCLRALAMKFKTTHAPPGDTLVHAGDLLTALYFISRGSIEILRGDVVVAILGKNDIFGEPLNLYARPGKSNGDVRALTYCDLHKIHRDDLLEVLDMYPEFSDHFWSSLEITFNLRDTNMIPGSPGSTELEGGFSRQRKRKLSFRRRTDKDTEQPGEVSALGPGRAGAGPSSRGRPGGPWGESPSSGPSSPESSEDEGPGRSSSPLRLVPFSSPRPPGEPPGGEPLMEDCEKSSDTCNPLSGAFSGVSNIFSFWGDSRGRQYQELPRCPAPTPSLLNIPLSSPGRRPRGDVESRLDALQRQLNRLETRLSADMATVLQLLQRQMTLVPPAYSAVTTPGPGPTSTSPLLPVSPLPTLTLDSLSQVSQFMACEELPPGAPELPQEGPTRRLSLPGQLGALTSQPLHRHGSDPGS
row,SMILES,"hERG current change (%, negative = inhibition) at 10uM [%]"
1,O=C(CCCN1C(=O)C(c2ccccc2)Oc2cccnc21)Nc1cccc(F)c1 (stereo not drawn),-50.2
2,COc1ccc(F)cc1C(=O)C1CCCN(Cc2ccc(O)cc2)C1 (stereo not drawn),-52
3,O=C(O)c1cccc2c1/C(=N/Nc1ccc([N+](=O)[O-])cc1[N+](=O)[O-])c1ccccc1-2,19.7
4,Cc1ccc(C2=C(CC(=O)O)C(=O)CC2)cc1,12.1
5,CC(=O)Nc1ccc2nc(NC(=O)c3ccc([N+](=O)[O-])s3)sc2c1,8.75
6,CCOc1ccc(N2C(=O)CC(N3CCN(C4CCc5ccccc5C4)CC3)C2=O)cc1 (stereo not drawn),-71.5
7,Cc1ccc2c(c1)nnn2C1CCN(CC(=O)NNC(=O)c2ccco2)CC1,37.1
8,CC1CC(C)CN(C(=O)COC(=O)c2cc([N+](=O)[O-])ccc2N2CCOCC2)C1 (stereo not drawn),-54.7
9,Cc1cc(C)c(NC(=O)CCCOC(=O)C2=COCCO2)c(C)c1,16.1
10,Cc1cccc(NC(=O)N2CCN(Cc3ccccc3)CC2)c1,8.14
11,COc1ccc(NC(=S)N2CCC(N(C)CCN3CCOCC3)CC2)cc1Cl,-26.8
12,CCOC(=O)c1cnc2c(C)cccc2c1Nc1cccc(C(=O)O)c1.Cl,-8.37
13,CN(CC(=O)Nc1ccccc1Br)C(=O)C1CCN(C(=O)c2ccc(Cl)cc2)CC1,-50.1
14,CC(C)(C)c1ccc(CN(Cc2ccccc2)C(c2ccccn2)c2nnnn2C(C)(C)C)cc1 (stereo not drawn),2.44
15,COC(=O)c1c(NC(=O)Cc2ccccc2)sc2c1CC(C)(C)NC2(C)C,-11.1
16,Cc1cccc(CN2CCC(C(=O)Nc3cccc(-c4cscn4)c3)CC2)n1,-48.2
17,O=C(/C=C/c1ccccc1)NCCN1CCOCC1,20.6
18,CC(C)C(=O)Nc1nc(-c2ccc([N+](=O)[O-])cc2)cs1,7.04
19,COc1ccccc1CNC(=O)C1CCC(=O)N(CCCc2ccccc2)C1 (stereo not drawn),-9.31
20,Cc1cccnc1NC(=O)Nc1ccccc1,1.64
21,Clc1ccc(-c2noc(CN(Cc3ccccn3)CC3CCCO3)n2)cc1 (stereo not drawn),-28.5

row,SMILES,"hERG current change (%, negative = inhibition) at 10uM [%]"
1,Cc1nnsc1C(=O)N1CCCC(N2CCN(c3ccc(F)cc3)CC2)C1 (stereo not drawn),-12.3
2,CCOc1ccc(NC(=O)COc2ccc(C(=O)N3CCC(C(N)=O)CC3)cc2OC)cc1,9.91
3,Cc1cc(C)c2cc(CN(CCN(C)C)C(=O)Nc3ccccc3Cl)c(=O)[nH]c2c1,-55.3
4,N#Cc1ccc(N2CCOCC2)c([N+](=O)[O-])c1,-21.7
5,CCN(C(=O)CN1C(=O)NC(c2ccccc2)(c2ccc(C)c(C)c2)C1=O)C1CCS(=O)(=O)C1 (stereo not drawn),-53.4
6,COc1ccc(C(=O)NNC(=O)CN2CCC(n3nnc4cc(C)ccc43)CC2)cc1,-15
7,Cc1ccc(S(=O)(=O)N2CCOCC2)cc1NC(=O)C(c1ccc(Cl)cc1)C(C)C (stereo not drawn),1.8
8,CSc1ccc(C(=O)C2CCCN(Cc3ccn[nH]3)C2)cc1 (stereo not drawn),-26.6
9,c1ccc(-c2oc3ncnc(NCCN4CCOCC4)c3c2-c2ccccc2)cc1,-21.3
10,O=C1CCCC2=C1C(c1ccncc1)Nc1ccccc1N2 (stereo not drawn),10.2
11,O=C(O)CC(CC(=O)Nc1ccc(-c2ccccc2)cc1)c1ccccc1 (stereo not drawn),9.93
12,CCN1C(=O)c2ccc(C(=O)Nc3ncc(C)s3)cc2C1=O,6.29
13,COc1cc(/C=N/NC(=O)c2cc(C3CC3)[nH]n2)ccc1O,-12.7
14,Cc1cc(C)cc(Oc2ccc(N)cc2)c1,-15.1
15,CCOC(=O)c1c(NC(=O)CSc2nnc3c(n2)[nH]c2ccccc23)sc2c1CCN(C)C2,-6.08
16,CC1CCCCN1Cc1c(O)ccc2c(=O)c(-c3nc4ccccc4s3)c(N)oc12 (stereo not drawn),-60.6
17,O=C(c1ccc2c(c1)OCO2)C1CCCN(C(=O)C2CCOCC2)C1 (stereo not drawn),7.74
18,CC1(C)NC(=O)N(CC(O)COC2CCCCC2)C1=O (stereo not drawn),8.64
19,Cc1ccc(-c2nn3nnnc3c3ccccc23)cc1C,-1.31
20,O=C(c1ccc(Cl)c([N+](=O)[O-])c1)N1CCN(S(=O)(=O)c2ccc(Cl)cc2)CC1,-11.3
21,Cc1occc1-c1nnc(SCC(=O)Nc2ccccc2)n1C,9.72

row,SMILES,"hERG current change (%, negative = inhibition) at 10uM [%]"
1,O=C(O)c1ccc(N/N=C/c2ccc(OC(=O)c3ccccc3Cl)cc2)cc1,-56
2,CC(OC(=O)CN1C(=O)NC2(CCCC2)C1=O)C(=O)Nc1cccc(Cl)c1 (stereo not drawn),-15.3
3,CC(C)NC(=O)c1cc2c(-c3ccc(Cl)cc3)nn(C)c2s1,4.67
4,COc1ccc(C(=O)NC2CC3CCCC(C2)N3Cc2ccccc2)cc1 (stereo not drawn),-53.5
5,O=C(NCCOc1ccccc1)c1cc(C(=O)NCCOc2ccccc2)cc([N+](=O)[O-])c1,-15.2
6,O=C(Nc1ccc(F)cc1)C1COc2ccccc2O1 (stereo not drawn),9.07
7,C[C@@H]1CC[C@H]2C(=O)N3[C@@H](CC[C@@H](C)[C@@H]3c3ccc(Br)cc3)C(=O)N2[C@H]1c1ccc(Br)cc1,5.03
8,COCCCNC(=S)Nc1ccc(OC(F)F)cc1C,7.74
9,c1ccc2c3c([nH]c2c1)C(C1CCCCC1)N(Cc1ncc[nH]1)CC3 (stereo not drawn),-39.5
10,CC(=O)N1CCN(c2ccc(Oc3ccc([N+](=O)[O-])c(C(F)(F)F)c3)cc2)CC1,-59.9
11,COc1ccc(-c2noc(N3CCC(C(=O)NCc4ccccc4Cl)CC3)n2)cc1,-11.9
12,CCC(=O)c1ccc(OCC(=O)OCC(=O)N2CCc3ccccc3C2)cc1,-24.8
13,Cc1ccccc1/C=N\NC(=O)c1ccccc1-n1cccc1,18.5
14,c1ccc(CNc2c3ccccc3nc3ccccc23)cc1,-77.1
15,Cc1cccc(N/C(=N/S(=O)(=O)c2ccccc2)c2ccccc2)n1,-24.9
16,Cc1cc(C)c2nc(N(CCN(C)C)C(=O)c3ccc4ccccc4c3)sc2c1.Cl,11.6
17,CC(C)(O)C#Cc1ccc(CN2CCCC(CNC(=O)c3ccco3)C2)cc1 (stereo not drawn),-10.9
18,CN1CCCN(C(=O)c2ccc(Br)s2)CC1,-14.5
19,COc1ccc2nc(Sc3c([N+](=O)[O-])nc(C)n3Cc3ccccc3)[nH]c2c1,-12.7
20,CC1CCN(C2=NC(=O)/C(=C/c3cccc(O)c3)S2)CC1,-18.5
21,CCOC(=O)CCNC(=O)N1CCC(CCOc2ccccc2)(C(=O)OCC)CC1,-16.1

row,SMILES,"hERG current change (%, negative = inhibition) at 10uM [%]"
1,COc1ccc(CC(=O)Nc2c(C(=O)N3CCN(c4ncccn4)CC3)oc3ccccc23)cc1,-63.7
2,CCOc1ccc(CN2CCN(S(=O)(=O)c3ccc(NC(C)=O)cc3)CC2)cc1OC.O=C(O)C(=O)O,-35.4
3,Cc1ccc(NC(=O)O/N=C/c2cccc([N+](=O)[O-])c2)cc1,-15.8
4,Clc1cccc(OCCN2CCOCC2)c1.O=C(O)C(=O)O,-2.27
5,CN(C(=O)c1cccc(Cl)c1)C1CCCN(Cc2ccccc2F)C1 (stereo not drawn),0.373
6,CCOC(=O)C1CCCN(Cc2c(C(=O)N3CCOCC3)nc3ccccn23)C1 (stereo not drawn),8.12
7,COc1cc(/C=C/C(=O)OCC(=O)c2c(N)n(C)c(=O)n(C)c2=O)ccc1OC(F)F,6.4
8,CC1CCN(c2ccc(C(=O)O)cc2)CC1,2.86
9,COc1cccc(OCc2nnc(SC)n2C)c1,-7.06
10,COc1cccc(CN2CCCC(C(=O)c3ccc4c(c3)OCO4)C2)c1O (stereo not drawn),-65.5
11,O=C(CSc1nc2c(cnn2-c2cccc(Cl)c2)c(=O)[nH]1)NCCC1=CCCCC1,-16.7
12,COc1ccc(OC)c(/C=N/NC(=O)c2cnccn2)c1,1.45
13,C[C@@H]1C=C(C(=O)N2CCN(Cc3ccc4c(c3)OCO4)CC2)O[C@H](OCCCCO)C1,4.01
14,CN(Cc1ccco1)C(=O)c1ccc(OC2CCN(Cc3ccccn3)CC2)cc1,-6.63
15,O=C(O)c1cccn2c(=O)c3ccccc3nc12,13.1
16,CC(C)(C)[C@H]1C=C(C(=O)N2CCN(Cc3ccc4c(c3)OCO4)CC2)O[C@@H](OCCCCO)C1,-23.4
17,CNC(=O)CSCc1c(F)cccc1Cl,17.8
18,CCCn1c2ccccc2c2cnn(CC(=O)NC3CCC(C)CC3)c(=O)c21 (stereo not drawn),9.11
19,CCOC(=O)C1(Cc2ccc(Cl)cc2)CCN(C(=O)c2sc(C)nc2C)CC1,-52.9
20,CC(=O)c1cn(CC(=O)Nc2ccccc2F)c2ccccc12,2.54
21,COc1cc(OC)cc(C(=O)N[C@H](C(=O)OCC(=O)Nc2ccc(F)c(F)c2)C(C)C)c1,-8.85
